Screens: PubChem BioAssay, Buhrlage Lab, Dana-Farber Cancer Institute and Novartis Institutes for BioMedical Research (Cambridge, Mass)
UCHL1 block = human UCHL1 deubiquitinase inhibition; inhibition, % at 20 µM; 47,000 compounds, 0.2% hits; AID 1645859; P09936; purified UCHL1, Ub-rhodamine cleavage fluorescence
Target sequence (P09936 whole entry, looked up): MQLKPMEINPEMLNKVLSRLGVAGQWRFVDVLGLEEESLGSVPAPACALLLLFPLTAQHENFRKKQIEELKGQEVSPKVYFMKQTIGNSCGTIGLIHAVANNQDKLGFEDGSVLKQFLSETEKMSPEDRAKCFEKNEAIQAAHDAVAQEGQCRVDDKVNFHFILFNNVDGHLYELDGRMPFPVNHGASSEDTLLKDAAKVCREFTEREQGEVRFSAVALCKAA
USP8 inh = human USP8 deubiquitinase inhibition. 47,000 compounds, 4.2% hits. inhibition, % at 20 µM. P40818. purified USP8, Ub-rhodamine cleavage fluorescence, 30 min
USP10 inh = human USP10 deubiquitinase inhibition | inhibition, % at 20 µM | 47,000 compounds, 1.1% hits | purified USP10, Ub-rhodamine fluorescence, 60 min | Q14694
USP7 block = blocks human USP7 ubiquitin-rhodamine cleavage; inhibition, % at 20 µM; purified USP7, Ub-rhodamine cleavage fluorescence; 47,000 compounds, 0.3% hits
Numbers without * were called inactive; . = no result shown. Most compounds without a hit are left out; they make up all but 4.6% or so of the library. Cut-off read from the data, not from the text of the source: active = inhibition above about 30%; inactive = the rest.

SMILES | UCHL1 block | USP8 inh | USP10 inh | USP7 block
CC(=O)c1oc2nc3c(c(-c4ccc(Cl)cc4)c2c1N)CCc1ccccc1-3 | 18 | 65* | -5 | -110
O=C(Cn1cccc(S(=O)(=O)N2CCCC2)c1=O)Nc1ccccc1F | -10 | -9 | -1 | -12
CCCn1c2ccccc2n2cc(-c3ccc(-c4ccccc4)cc3)nc12 | 0 | 81* | -5 | -9
COc1ccc(CCNC(=O)N2CCC3(CC2)NC(=O)[C@H]2CN(CC(C)C)C[C@H]23)cc1 | 0 | -38 | -1 | 4
CC(C)C(=O)N1CCc2cc(-c3csc(NC(=O)CN4CCc5ccccc5C4)n3)ccc21 | -17 | 50* | -5 | -13
Cc1ncsc1C(=O)N1CC[C@H]2NC(=O)c3ccccc3OCCCCC[C@H]2C1 | 0 | -5 | 0 | -1
COc1cccc(-c2cc(C(F)(F)F)c3c(-c4ccccc4)nn(-c4ccccc4)c3n2)c1 | -5 | -5 | -5 | -2
CC(=O)c1cccc(NC(=O)C2c3ccccc3C(=O)N(C3CCCC3)C23CCCCC3)c1 (configuration not stated) | -9 | 65* | -8 | -10
O=C(CSc1ccc2nnc(-c3ccccc3)n2n1)c1ccccc1 | 3 | 79* | 2 | 6
Cc1ccc(Cl)cc1NC(=O)CSc1nc2cn(C)nc2c(=O)n1CC1CC1 | 2 | 61* | 2 | -30
COc1cccc(CNCc2c(C(=O)O)n(Cc3ccccc3F)c3ccccc23)c1OC | -59 | -44 | -8 | -88
O=C1CN(C(=O)COC(=O)C(c2ccccc2)c2ccccc2)c2ccccc2N1 | 2 | 11 | 7 | -8
CC(=O)c1ccccc1NC(=O)COc1ccc(-c2ccc(C#N)cc2)cc1 | 3 | 16 | 11 | 12
Cc1cccc(NC(=O)CCCc2nnc3c(=O)n(-c4cccc(F)c4)ccn23)c1 | 11 | 61* | 5 | 19
c1ccc(-c2nnn(CN3CCN(c4ncccn4)CC3)n2)cc1 | -1 | 1 | 0 | 0
Cn1c(NC(=O)c2ccco2)c(-c2cccs2)c(=O)c2ccccc21 | 14 | 34* | -6 | -59
CS(=O)(=O)N1CCN(c2ccccc2NC(=O)COc2ccc(Br)cc2)CC1 | 9 | 92* | 72* | 63*
O=C(NC(Cc1ccccc1)c1nc2ccccc2[nH]1)c1ccc2ccccc2n1 (configuration not stated) | 3 | 12 | 2 | 9
Cc1cccc(NC(=O)c2cn[nH]c2S(=O)(=O)Nc2ccc(F)cc2)c1 | -1 | -3 | 8 | -8
O=C(NCCn1ncc2c(N3CCCCC3)ncnc21)c1ccc2ccccc2c1 | -2 | -12 | 0 | -7
O=C(Nc1ccccc1)Nc1ccc(F)c(-c2nnc(-c3ccccc3)o2)c1 | -3 | 25 | 27 | 18
O=C(Cn1c(=O)n(Cc2ccc3c(c2)OCO3)c(=O)c2ccccc21)Nc1ccc2c(c1)OCCO2 | 0 | -2 | 13 | 3
Cc1cccc(NC(=O)c2ccc(N3C(=O)C(C)CS3(=O)=O)cc2)c1C (configuration not stated) | 2 | 3 | 6 | 5
O=C(Cc1coc2ccc3ccccc3c12)NCc1cccc(C(F)(F)F)c1 | -7 | -17 | -2 | -10
O=c1ccnc(Nc2cccc3ccccc23)[nH]1 | 0 | 49* | 1 | 7
SMILES | UCHL1 block | USP8 inh | USP10 inh | USP7 block
Cc1c(NC(=O)/C=C/c2cccc(Cl)c2Cl)cccc1-n1cnnn1 | 3 | 80* | 20 | 17
O=C(COc1ccccc1)Nc1cnc(-c2ccccc2)nc1 | 1 | -1 | -3 | -2
Cn1c(=O)c(C(=O)CN2CCN(c3ccc(O)cc3)CC2)c(N)n(Cc2ccccc2)c1=O | 4 | 67* | -1 | 5
CSc1ncccc1C(=O)OCc1ccccc1 | 74* | 1 | 6 | -7
CSc1ccc(CNC(=O)Cn2c(=O)[nH]c3c(-c4ccccc4)c[nH]c3c2=O)cc1 | 2 | 73* | 22 | 10
COc1ccc(C2CC(=O)c3cnc(N4CC(C)CC(C)C4)nc3C2)cc1 (configuration not stated) | 3 | 23 | 5 | 1
CCOc1ccc(CC(=O)NCC(=O)N2CCC3(CC2)NCCc2[nH]cnc23)cc1 | -1 | 30* | -3 | 2
O=c1ccc(-c2cc3ccccc3o2)cn1Cc1ccccc1-c1ccccc1 | 38* | 84* | 25 | 5
O=C(Nc1ccc(Cn2cncn2)cc1)C1CCCCC1 | -1 | 0 | -1 | .
Cc1cc(=O)n2[nH]c(C(c3ccccc3)c3ccccc3)nc2n1 | 1 | 0 | 6 | 4
